Drawing on PubChem BioAssay AID2315 (National Center for Advancing Translational Sciences (NCATS), 2010), this text covers inhibition for 63 compounds.

Hit rate of the full screen: of about 290,000 compounds, about 27,000 (9.3%) were called active. Rule as the data show it: active = inhibition mostly above about 28% (no sharp cut-off); inactive = mostly below about 43%. The full list was thinned out, with actives kept by preference.

The nature of the assay: A qHTS for Small Molecule Inhibitors of Shiga Toxin. Also: 0% is about no effect. The following applies: Vero cells, Shiga toxin protein synthesis inhibition reporter; at 38.7 µM, stronger effect = higher value. A general note: qHTS replaces the single test concentration by a dilution series.
In general, inhibition refers to the drop in the measured response relative to a control, in per cent. Regarding `Cc1c(C(=O)N2CCCC2)c(S(=O)(=O)NCC(C)c2ccccc2)c(C)n1C` (stereo not drawn), the inhibition was -3.94% (inactive).
With `CCc1cccc(CC)c1NC(=S)Nc1ccc2cn[nH]c2c1` the figure was -6.34% (inactive).
With `CCOC(=O)[C@@H]1[C@H]2COc3cc(OC)ccc3[C@@H]2N2C(=O)N(c3cccc(C)c3)C(=O)[C@@]12C`, the inhibition was -1.2% (inactive).
As to `O=C(NC1CCCC1)C(c1ccco1)N(C(=O)c1ccco1)c1ccc(F)cc1` (stereo not drawn), the inhibition was 8.42% (inactive).
`O=C(Nc1ccc(S(=O)(=O)N2CCCCCC2)cc1)c1c(F)cccc1F`: the inhibition is 22.1% (inactive).
Consider `COc1ccc(C(=O)NC2=NCCS2)c(OC)c1`, for which the inhibition was 42% (active).
On to `CCOC(=O)N1CCN(C(=O)CNC(=O)Cc2ccc(Cl)cc2)CC1`, for which the inhibition is -2.93% (inactive).
For the compound `Cc1ccc(NC(=O)NC(=O)N(C2CCCCC2)S(=O)(=O)c2ccccc2)cc1`, the inhibition was 0% (active).
As to `O=C(NCCc1ccccn1)c1nc(Cn2cc([N+](=O)[O-])cn2)no1`, the inhibition was -5.12% (inactive).
Turning to `CCOC(=O)c1c(NC(=O)c2ccc(N3CCOCC3)c([N+](=O)[O-])c2)sc(C)c1C`, the inhibition was 9.37% (inactive).
On to `COc1ccc(C/C(C)=N/NC(=O)c2cc(C)oc2C)cc1`, for which the inhibition was 39.4% (active).
For `S=c1[nH]c(-c2cccs2)cn1-c1ccccc1`, the inhibition was 58.2% (active).
For `O=C(CSc1nnc(-c2c[nH]c3ccccc23)o1)c1ccccc1`, the inhibition was 22.5% (active).
With `Cc1cccc(N(C)C(=O)c2cc(S(=O)(=O)N3CCCCC3)c[nH]2)c1`, the inhibition was -6.21% (inactive).
For `CCCCN1Cc2c(nc3cc(-c4ccccc4)[nH]n3c2=O)C1=O`, the inhibition was 2.49% (inactive).
With `CC(=O)c1cc(CN2CCC(n3nccc3NC(=O)c3ccccc3Cl)CC2)cs1`, the inhibition was -20.5% (inactive).
For the compound `Cn1c(SCC(=O)N2CCCCC2)nc2c(c1=O)SCC2`, the inhibition is -17.3% (inactive).
As to `Oc1ccc(N2CCN(C(=S)NCc3ccccc3)CC2)cc1`, the inhibition is 17.4% (inactive).
Take `Cc1cc(=O)[nH]c(N/N=C/c2c(C)nn(-c3ccccc3Cl)c2Cl)n1`: the inhibition is 47% (inactive).
Take `CN(CCO)c1ccc(/C=N/Nc2nncc3ccccc23)cc1`: the inhibition was 41.9% (active).
The value for `COc1ccc(C(=O)NCc2nnc(SCCOc3ccccc3)n2C)cc1` was -8.47% (inactive); that for `CC(C)Sc1ncnc2c1cnn2-c1ccccc1` was 96.6% (active).
Consider `CCCc1cc(C(=O)Nc2ccc(C(=O)OC)cc2)cs1`, for which the inhibition is 28.2% (inactive).
In the case of `Cc1cccc(CN2CCC(CNC(=O)Nc3ccc(F)c(Cl)c3)CC2)c1`, the inhibition was -4.78% (inactive).
In the case of `Brc1ccc(-c2csc(N/N=C/c3cccnc3)n2)cc1`, the inhibition was 37% (inactive).
With `CCOc1ncccc1C(=O)NCCc1ccc(OC)cc1`, the inhibition is -6.94% (inactive).
`O=C(CC1Nc2ccccc2NC1=O)Nc1ccccc1` (stereo not drawn): the inhibition was 38.2% (active).
As to `CCOC(=O)C1=C(c2ccccc2)NC(=O)NC1c1cc(OC)c(OC)cc1OC` (stereo not drawn), the inhibition is -5.08% (inactive).
As to `CCn1c(=O)n(CC)c2cc(N3CCCC3)c(NC(=O)c3ccccc3Br)cc21`, the inhibition was -6.78% (inactive).
Consider `O=C(c1ccccc1)c1ccc(OC(=O)N2CCCC2)cc1`, for which the inhibition is 47.5% (active).
As to `CCC(CC)c1nnc(NC(=O)C2CCN(C(=O)c3ccco3)CC2)s1`, the inhibition is 4.71% (inactive).
The value for `COc1ccc(C(=O)Nc2nc(-c3ccc(OC)cc3)c(-c3ccc([N+](=O)[O-])cc3)s2)cc1` was -3.81% (inactive).
`CCOC(=O)c1ccc(NC(=S)N2CCN(c3ccccn3)CC2)cc1`: the inhibition was -8.31% (inactive).
As to `CCCOC(=O)Cc1c(O)c2ccccc2[nH]c1=O`, the inhibition is 2.32% (inactive).
Take `CC/C(=N\NC(=O)c1c(C)nc2ccccn12)c1ccc(Cl)cc1`: the inhibition was -1.53% (inactive).
As to `Cn1c(=O)n(C)c2cc(S(=O)(=O)Nc3ccc(F)cc3)ccc21`, the inhibition was 0.488% (inactive).
On to `O=C(O)c1ccc(NC(=O)c2cn(-c3ccccc3)nc2-c2ccc(Cl)cc2)cc1`, for which the inhibition was 24.5% (inactive).
With `COc1ccc(C2=Nc3cc(C)ccc3OC2)cc1` the figure was 94% (active); with `C=CCNc1nc(N)c([N+](=O)[O-])c(NC2CCCCC2)n1`, 14.1% (inactive).
Regarding `Cc1ccc(NC(=O)Cn2nnc(C(=O)NCc3ccco3)c2N)c(C)c1`, the inhibition was -2.94% (inactive).
As to `Nc1nc(NC(=O)/C=C/c2ccccc2)nn1-c1ccccc1`, the inhibition is 27% (inactive).
As for `O=C(OCc1nc2ccccc2[nH]1)C1CCCCC1`, the inhibition is 29.7% (active).
Regarding `C/C(=N\OCC(=O)Nc1ccc(Br)cc1)c1cccs1`, the inhibition is 40.3% (inactive).
In the case of `COC(=O)c1ccccc1NC(=O)CSc1n[nH]c(-c2ccncc2)n1`, the inhibition is 4.61% (inactive).
The value for `Cc1ccc(SCC(=O)c2cc(C)c(OC(=S)N(C)C)c(C)c2)cc1` was 37.1% (inactive).
Take `COc1cccc(CC(=O)Nc2ccc(-c3csc(C)n3)cc2)c1`: the inhibition was 28.8% (active).
`CC(=O)c1cccc(NC(=O)COc2ccc(S(=O)(=O)N3CCOCC3)cc2)c1`: the inhibition is -10.1% (inactive).
`O=C(Nc1ccc(Cl)cc1)OCc1cc(-c2ccccc2)on1`: the inhibition was 49.1% (inactive).
The value for `CCOc1ccc(NC(=O)CSc2nncn2C)cc1` was -2.49% (inactive); that for `O=C(CCc1nnc2ccc(NCc3ccccc3Cl)nn12)NCC1CCN(C2CCCC2)C1` (stereo not drawn) was 8.94% (inactive).
The value for `O=C1CCC(CCC(=O)N2CCCC(C(=O)c3ccc(Cl)cc3)C2)=NN1` (stereo not drawn) was 12.9% (inactive); that for `CCOc1ccc(Nc2nc(Cl)nc(N3CCN(c4ccc(OC)cc4)CC3)n2)cc1` was -1.73% (inactive); that for `Cc1nn(C(C)(C)C)c(OC(=O)CC(C)C)c1S(=O)(=O)c1ccccc1` was -3.07% (inactive).
The value for `CCCCNC(=O)c1ccccc1NC(=O)C1=C(C)OCCS1` was 1.7% (inactive).
As to `CC(C)[C@H](NC(=O)N1CCn2c1nc1ccccc12)C(=O)NCc1ccc2c(c1)OCO2`, the inhibition was 10.7% (inactive).
In the case of `NC(=O)C1CCN(C(=O)/C(=C/c2ccco2)NC(=O)c2ccccc2)CC1`, the inhibition was -19% (inactive).
In the case of `CC(NS(=O)(=O)c1ccc(Cl)cc1)C(=O)Nc1ccc2c(c1)OCCO2` (stereo not drawn), the inhibition is -5.73% (inactive).
On to `COc1ccc(S(=O)(=O)N2CCN(c3ccc(F)cc3)CC2)cc1-c1noc(C)n1`, for which the inhibition was -2.91% (inactive).
Take `CCOC(=O)CSc1nnc(CNc2nc(-c3ccccc3)cs2)n1C`: the inhibition was 9.53% (inactive).
With `Nc1nnnn1/N=C/c1cccc(Br)c1` the figure was 18.9% (inactive); with `CCOc1ccc(/C=N/NC(=O)C(C)Sc2ccccn2)cc1OCC` (stereo not drawn), -9.85% (inactive).
Regarding `COc1cccc(/C=N/NC(=O)c2[nH]nc3c2CCc2ccccc2-3)c1O`, the inhibition was 12.7% (inactive).
As for `C=CCN1C(=NC(=O)COc2ccccc2)SC2CS(=O)(=O)CC21` (stereo not drawn), the inhibition was -9.63% (inactive).
